The source of these data is the supplement of paper PMC3545927.

This test deals with furin, P09958. Briefly: furin cleavage Z-score vs untreated control; higher = more cleavage, active = 3.5 or more, inactive = 1 or less, 8 variable residues between constant flanks. The essentials: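 Purified furin digested bead-held 8-mer peptide–cDNA fusions at 1:10 enzyme:substrate in 0.01 ml of 50 mM HEPES pH 7.5 with CaCl2 and NaCl for 7.5, 15 or 30 min. The cleavage Z-score compares sequencing counts of released DNA with furin-free reactions on a log scale, with lowess adjustment and median absolute deviation scaling.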

The other results are listed elsewhere or left out. The true hit rate is not given.

Sequence of furin, P09958 (P09958 whole entry, the tested form may be a part): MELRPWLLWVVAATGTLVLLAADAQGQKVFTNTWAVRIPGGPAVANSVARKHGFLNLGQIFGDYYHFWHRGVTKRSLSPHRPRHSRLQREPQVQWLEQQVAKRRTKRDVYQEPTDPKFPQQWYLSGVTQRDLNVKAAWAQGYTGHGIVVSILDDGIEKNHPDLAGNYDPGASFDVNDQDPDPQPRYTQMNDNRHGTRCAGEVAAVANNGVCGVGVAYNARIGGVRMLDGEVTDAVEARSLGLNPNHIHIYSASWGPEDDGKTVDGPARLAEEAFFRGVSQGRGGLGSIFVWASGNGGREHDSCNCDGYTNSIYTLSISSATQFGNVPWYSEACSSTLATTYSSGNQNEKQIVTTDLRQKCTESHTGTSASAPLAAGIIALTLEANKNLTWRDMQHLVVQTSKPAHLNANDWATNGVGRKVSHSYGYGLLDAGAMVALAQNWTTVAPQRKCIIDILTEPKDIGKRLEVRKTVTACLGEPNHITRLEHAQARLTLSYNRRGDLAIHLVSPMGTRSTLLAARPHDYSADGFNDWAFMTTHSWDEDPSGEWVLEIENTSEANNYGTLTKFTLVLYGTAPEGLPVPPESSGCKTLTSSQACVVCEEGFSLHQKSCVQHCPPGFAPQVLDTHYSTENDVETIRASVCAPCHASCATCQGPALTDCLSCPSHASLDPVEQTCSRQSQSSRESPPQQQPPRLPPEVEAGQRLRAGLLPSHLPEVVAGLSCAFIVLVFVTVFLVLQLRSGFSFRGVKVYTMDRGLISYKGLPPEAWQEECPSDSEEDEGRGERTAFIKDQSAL

Take CAKMIGGHYVAGNASASA [HC624]: the “furin cleavage Z-score” value (7.5 min) is -0.495 (inactive), the “furin cleavage Z-score” value (15 min) was -0.0648 (inactive) and the “furin cleavage Z-score” value (30 min) was -0.0572 (inactive).

With CACGSVFLVGAGNASASA [HC301], the “furin cleavage Z-score” value was -1.62 (inactive) (7.5 min), -1.91 (inactive) (15 min) and -1.35 (inactive) (30 min).

Consider CAEVVTSTWIAGNASASA [HC2244], for which the “furin cleavage Z-score” value is, setting by setting: (7.5 min) 0.57 (inactive); (15 min) 0.293 (inactive); (30 min) 0.802 (inactive).

In the case of CAEQPCHRPSAGNASASA [HC2342], the “furin cleavage Z-score” value (7.5 min) was -1.24 (inactive), the “furin cleavage Z-score” value (15 min) was found to be 2.02 and the “furin cleavage Z-score” value (30 min) was -0.236 (inactive).

As for CAEREISVPAAGNASASA [HC1293], the “furin cleavage Z-score” value (7.5 min) is -0.452 (inactive), the “furin cleavage Z-score” value (15 min) was -1.55 (inactive) and the “furin cleavage Z-score” value (30 min) was -0.526 (inactive).

In the case of CAGQLDLSGWAGNASASA [HC1642], the “furin cleavage Z-score” value (7.5 min) is -0.176 (inactive), the “furin cleavage Z-score” value (15 min) was 0.869 (inactive) and the “furin cleavage Z-score” value (30 min) is 0.13 (inactive).

As for CALRRRRKRYAGNASASA [FS-944], the “furin cleavage Z-score” value was 11.8 (active) (7.5 min), 14.5 (active) (15 min) and 10.2 (active) (30 min).

Turning to CARRRRNKRYAGNASASA [FS-1403], the “furin cleavage Z-score” value reads like this: (7.5 min) 12.8 (active); (15 min) 14.4 (active); (30 min) 10.6 (active).

On to CAEETTPCSGAGNASASA [HC1972], for which the “furin cleavage Z-score” value (7.5 min) is -1.3 (inactive), the “furin cleavage Z-score” value (15 min) is -1.71 (inactive) and the “furin cleavage Z-score” value (30 min) was -0.823 (inactive).

Consider CATTPCSRSWAGNASASA [HC1893], for which the “furin cleavage Z-score” value (7.5 min) was 0.791 (inactive), the “furin cleavage Z-score” value (15 min) is 0.627 (inactive) and the “furin cleavage Z-score” value (30 min) was -0.432 (inactive).

Regarding CAPLRDWAHNAGNASASA [HC638], the “furin cleavage Z-score” value reads like this: (7.5 min) 0.639 (inactive); (15 min) 0.256 (inactive); (30 min) 0.786 (inactive).

Turning to CASTPCSAHTAGNASASA [HC2578], the “furin cleavage Z-score” value reads like this: (7.5 min) -0.678 (inactive); (15 min) -2.17 (inactive); (30 min) 0.0661 (inactive).

As for CARKIRKKRLAGNASASA [FS-84], the “furin cleavage Z-score” value (7.5 min) is 9.24 (active), the “furin cleavage Z-score” value (15 min) is 9.01 (active) and the “furin cleavage Z-score” value (30 min) was 7.01 (active).

Regarding CARKMRPARLAGNASASA [FS-1260], the “furin cleavage Z-score” value runs as follows: (7.5 min) 3.41; (15 min) 4.23 (active); (30 min) 4.92 (active).

As to CARHSRSQGAAGNASASA [FS-2948], the “furin cleavage Z-score” value was -0.651 (inactive) (7.5 min), 0.879 (inactive) (15 min) and -0.497 (inactive) (30 min).

Consider CARKMRLGDAAGNASASA [FS-1728], for which the “furin cleavage Z-score” value by setting is: (7.5 min) 0.749 (inactive); (15 min) 0.395 (inactive); (30 min) -0.759 (inactive).

Turning to CARHSRQVLLAGNASASA [FS-2947], the “furin cleavage Z-score” value was 0.717 (inactive) (7.5 min), 2.58 (15 min) and 2.14 (30 min).

As for CARKVREAYLAGNASASA [FS-2427], the “furin cleavage Z-score” value reads like this: (7.5 min) 5.91 (active); (15 min) 6.8 (active); (30 min) 7.91 (active).

As for CARHSRKKRLAGNASASA [FS-1259], the “furin cleavage Z-score” value is 8.52 (active) (7.5 min), 11.2 (active) (15 min) and 9.02 (active) (30 min).

In the case of CARKIRIKGIAGNASASA [FS-2558], the “furin cleavage Z-score” value runs as follows: (7.5 min) 0.0544 (inactive); (15 min) -0.85 (inactive); (30 min) -1.75 (inactive).

Regarding CARKVRDKISAGNASASA [FS-1961], the “furin cleavage Z-score” value runs as follows: (7.5 min) -0.364 (inactive); (15 min) -1.5 (inactive); (30 min) 1.37.

On to CAFFCFAWYLAGNASASA [HC546], for which the “furin cleavage Z-score” value is, setting by setting: (7.5 min) -1.2 (inactive); (15 min) -0.615 (inactive); (30 min) -0.815 (inactive).

For CAELIEANLLAGNASASA [HC1273], the “furin cleavage Z-score” value (7.5 min) was -1.11 (inactive), the “furin cleavage Z-score” value (15 min) was -1.92 (inactive) and the “furin cleavage Z-score” value (30 min) was 0.0877 (inactive).

Regarding CARYSRSSAAAGNASASA [FS-1811], the “furin cleavage Z-score” value (7.5 min) was determined as 1.3, the “furin cleavage Z-score” value (15 min) came to 1.43 and the “furin cleavage Z-score” value (30 min) is 0.767 (inactive).

With CARAARSLLQAGNASASA [FS-1679], the “furin cleavage Z-score” value reads like this: (7.5 min) 1.57; (15 min) 0.802 (inactive); (30 min) 5.01 (active).

In the case of CARVVRELLQAGNASASA [FS-1805], the “furin cleavage Z-score” value runs as follows: (7.5 min) 5.28 (active); (15 min) 8.9 (active); (30 min) 7.51 (active).

On to CARWGRFLLQAGNASASA [FS-3128], for which the “furin cleavage Z-score” value runs as follows: (7.5 min) 0.358 (inactive); (15 min) 1.41; (30 min) 0.253 (inactive).

As to CAWLAGLFYHAGNASASA [HC379], the “furin cleavage Z-score” value was -1.56 (inactive) (7.5 min), -0.299 (inactive) (15 min) and -1.72 (inactive) (30 min).
